Screening data from PubChem BioAssay.
Most compounds without a hit are left out; they make up all but 1.1% or so of the library.
GC-B act: GC-B (human) receptor activation. hit rate 0.11% among 370,000. HEK293-GC-B cells, CNP EC30, cGMP TR-FRET; 0% at EC30 CNP, 100% saturating CNP. P20594. activation, % at 10 µM. AID 1920062;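 active = activation at 10 µM reaching about 35% in either raw or pattern-adjusted values, limit read from the data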
Target sequence (P20594 whole entry, looked up): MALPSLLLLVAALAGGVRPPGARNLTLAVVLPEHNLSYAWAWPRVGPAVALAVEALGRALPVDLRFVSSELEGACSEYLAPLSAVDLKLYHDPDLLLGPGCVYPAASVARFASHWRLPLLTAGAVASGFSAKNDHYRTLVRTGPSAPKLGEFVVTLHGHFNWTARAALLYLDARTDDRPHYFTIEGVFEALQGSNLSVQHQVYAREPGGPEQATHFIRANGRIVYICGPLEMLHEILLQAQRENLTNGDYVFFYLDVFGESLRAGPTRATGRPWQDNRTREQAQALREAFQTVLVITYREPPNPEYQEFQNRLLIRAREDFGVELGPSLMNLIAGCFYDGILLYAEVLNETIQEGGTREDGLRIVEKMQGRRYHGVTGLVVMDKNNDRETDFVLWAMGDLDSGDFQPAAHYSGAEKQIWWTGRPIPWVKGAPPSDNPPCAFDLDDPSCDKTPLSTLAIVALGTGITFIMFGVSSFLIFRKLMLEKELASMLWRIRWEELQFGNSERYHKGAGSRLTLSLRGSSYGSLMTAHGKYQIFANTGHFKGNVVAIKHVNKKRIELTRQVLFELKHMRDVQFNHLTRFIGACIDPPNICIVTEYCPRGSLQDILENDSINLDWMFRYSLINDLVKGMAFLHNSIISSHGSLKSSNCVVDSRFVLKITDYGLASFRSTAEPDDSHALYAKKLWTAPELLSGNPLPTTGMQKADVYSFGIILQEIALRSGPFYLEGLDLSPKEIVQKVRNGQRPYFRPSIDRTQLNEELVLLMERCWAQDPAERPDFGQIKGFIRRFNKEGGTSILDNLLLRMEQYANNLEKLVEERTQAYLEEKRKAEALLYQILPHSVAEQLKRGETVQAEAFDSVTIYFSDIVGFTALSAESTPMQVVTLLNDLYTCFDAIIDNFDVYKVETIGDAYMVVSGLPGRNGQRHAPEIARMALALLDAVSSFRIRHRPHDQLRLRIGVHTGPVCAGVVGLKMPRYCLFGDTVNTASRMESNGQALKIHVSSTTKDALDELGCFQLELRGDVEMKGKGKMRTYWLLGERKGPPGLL
FAS-TE inh: blocks the thioesterase domain of human fatty acid synthase | recombinant FAS-TE, OMFH fluorogenic substrate, fluorescence endpoint | hit rate 0.67% among 360,000 | inhibition, % at 15 µM | P49327;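 active = compounds whose normalised, plate-corrected inhibition of enzyme fluorescence in the single-dose primary screen is 50% or more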
GC-A act: GC-A (human) enzyme activation. hit rate 0.14% among 370,000. P16066. activation, % at 10 µM. HEK293 GC-A cells, cGMP TR-FRET, EC30 ANP; 0% at EC30 ANP, 100% saturating ANP; in the data active = activation above about 40%
aDG glyco up: alpha-DG glycosylation activation | Pro5-aDG cells, alpha-DG glycosylation AlphaScreen (IIH6); 0% Pro5, 100% B10-LARGE cell signal | activation, % at 10 µM | hit rate 0.22% among 360,000;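 active = activation of at least 8% versus controls, or a plate z-score of at least 8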;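 note: Pro5 are CHO cells carrying HIG-tagged alpha-DG that lacks glycosylation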
Of the large screens only hits and unclear results are named; the others gave an inactive call.

CCC(=O)Nc1cc(C(=O)OCC(=O)c2ccc(Cl)cc2Cl)ccc1C	GC-A act 57
COc1cc(/C=C/c2ccc3cccc(O)c3n2)cc(Cl)c1OC	aDG glyco up 2.5
Cc1ccc(Nc2c(-c3ccccc3O)nc3ncccn23)cc1	GC-A act 54
Cn1c(=O)[nH]c(=O)c2c1nc(NC1CCCCC1)n2Cc1ccccc1	GC-B act 39.2, GC-A act 51.6
O=C(CSc1nnnn1C1CC2CCC1C2)Nc1ccnc2ccccc12 (stereo not drawn)	aDG glyco up 7.4
CCCCCCCCCCCCN1[C@@H](CC(=O)O)c2cc(C(F)(F)F)ccc2S1(=O)=O	FAS-TE inh 58
Cc1ccc(Cn2c(NCCc3ccccc3)nc3c2c(=O)n(C)c(=O)n3C)cc1	none
CCOc1ccc(C(C)=O)cc1COC(=O)c1cc([N+](=O)[O-])ccc1N1CCOCC1	none
CCOC(=O)CSc1nnc(-c2ccc(Cl)cc2Cl)o1	GC-A act 66.7
Nc1[nH]c(C(=O)c2ccccc2)c(-c2cccc3ccccc23)c1C(=O)NCc1ccc(Cl)cc1Cl	none (no result: FAS-TE inh, aDG glyco up)
COc1ccc(NC(=O)c2cc(-c3cc(F)ccc3OC(C)C)n[nH]2)c(C)c1	GC-B act 61, GC-A act 56
COc1cc(-c2nc(C(=O)NCC3CCCO3)cc3c2[nH]c2ccccc23)cc(OC)c1OC (stereo not drawn)	GC-B act 58.5, GC-A act 53.5
O=S1(=O)C=CCN1Cc1cn(Cc2cccc(C(F)(F)F)c2)nn1	none (no result: FAS-TE inh, aDG glyco up)
COc1ccc(Nc2c(-c3ccc(OC)cc3)nc3cnccn23)cc1	GC-B act 49, GC-A act 50
O=S(=O)(N/N=C/c1ccc2c(c1)OCO2)c1ccc(Br)cc1	none
C=CCNC(=S)N/N=C/c1cn(-c2ccccc2)nc1-c1ccc(OC)cc1	GC-B act 42
O=[N+]([O-])c1ncccc1OCCOc1ccc(Cl)cc1Cl	GC-A act 47 (no result: FAS-TE inh, aDG glyco up)
O=C(NCc1ccco1)C1CCCN(S(=O)(=O)c2ccccc2F)C1 (stereo not drawn)	none (no result: FAS-TE inh, aDG glyco up)
CC1=C(C(=O)N2CCOCC2)C(c2cc(C)ccc2C)NC(=S)N1 (stereo not drawn)	none
O=C(CCc1c[nH]c2ccccc12)Nc1ccc(Nc2ccccc2)cc1	none (no result: FAS-TE inh, aDG glyco up)
COc1ccc(NC(=O)COC(=O)c2cc3c(s2)CCC3)cc1	aDG glyco up 9.7 (no result: GC-B act, GC-A act)
Cc1ccc(CNC[C@@]23CO[C@H](c4ccc(Cl)cc4)N2[C@@H](c2ccc(Cl)cc2)SC3)o1	none (no result: FAS-TE inh, aDG glyco up)
C[C@@H]1CN(C(=O)OC(C)(C)C)CCN1c1ccc(N2CCS(=O)(=O)CC2)c(C#N)c1	none (no result: FAS-TE inh, aDG glyco up)
C=CCNc1nc(=S)[nH]c2cc(OC)c(OC)cc12	GC-B act 37.4, GC-A act 41.1
Cn1c(=O)c2c(nc(NCC3CCCO3)n2Cc2cccc(Br)c2)n(C)c1=O (stereo not drawn)	GC-B act 37.7
CC(C)C[C@@H]1COc2cc(Br)ccc2S(=O)(=O)N1Cc1cn(CC2CCCCC2)nn1	none (no result: FAS-TE inh, aDG glyco up)
CCOC(=O)[C@@]12CN(C(=O)OC(C)(C)C)CC=C1N(Cc1ccc(OC)cc1)C(=O)[C@H]2CC(=O)NCC1CCCCC1	none (no result: FAS-TE inh, aDG glyco up)
O=[N+]([O-])c1cccnc1NCCNc1ncc(C(F)(F)F)cc1Cl	none
COC(=O)[C@]12C[C@H](CC(=O)NCC34CC5CC(CC(C5)C3)C4)C(=O)N(CCC3=CCCCC3)C1=C[C@H](C(C)C)O[C@@H]2C1CC1	none (no result: FAS-TE inh, aDG glyco up)
CN1C(=O)c2cccc(NC(=O)C3CCCCC3)c2C1=O	GC-B act 55
O=C(COC(=O)c1cnc(Cl)c(Cl)c1)c1ccc(F)cc1	GC-A act 52
C=CCn1c(-c2ccc(OC)c(OC)c2)n[nH]c1=S	none
Cc1ccc(CNC(=O)c2cc(C3CC3)nc3c2cnn3C(C)C)cc1	GC-B act 50, GC-A act 40
CC1(C)Cc2c(c(N3CCOCC3)nc3sc4c(NN)ncnc4c23)CS1	none
C[C@H](O)[C@@H]1CN2CCc3c([nH]c4c(-c5ccc6c(c5)OCO6)cccc34)[C@@H]2C[C@@H]1N(C)C(=O)c1ccco1	none (no result: FAS-TE inh, aDG glyco up)
COc1ccc(N2CC(C(=O)NCCC3=CCCCC3)CC2=O)c(OC)c1 (stereo not drawn)	none
CC(Sc1nnnn1C)C(=O)Nc1nc(-c2ccc(F)c(F)c2)cs1 (stereo not drawn)	none
CCOC(=O)CC[C@@]1(C(=O)OCC)C[C@@H](CC(=O)NCCCOC)C(=O)N2CCCC=C21	none (no result: FAS-TE inh, aDG glyco up)
CN1C(=O)c2cc(NS(=O)(=O)c3cccc(F)c3)ccc2OC[C@@H]2O[C@H](CC(=O)O)CC[C@H]21	none (no result: FAS-TE inh, aDG glyco up)
CN(C)S(=O)(=O)c1cccc(C(=O)N/N=C\c2ccccc2[N+](=O)[O-])c1	none (no result: FAS-TE inh, aDG glyco up)
c1nc(NCc2ccc3c(c2)OCO3)c2cc(-c3ccoc3)ccc2n1	GC-B act 46, GC-A act 42
CC(C)CNc1ncnc2c1sc1nc(N3CCOCC3)c3c(c12)CC(C)(C)OC3	GC-B act 38.7, GC-A act 42.0
Cc1ccc(Nc2c(-c3ccccc3O)nc3cnccn23)cc1	GC-A act 48
O=C1C(Cl)=C(N2CCCCC2)C(=O)C(Cl)=C1c1cnc(N2CCCCC2)s1	FAS-TE inh 78.4 (no result: GC-B act, GC-A act)
CCOC(=O)c1ccccc1NC(=O)COC(=O)c1ccc(OCC(=O)N2CCOCC2)c(OCC)c1	GC-B act 35
Clc1ccc([C@H]2OC[C@@]3(CNCCN4CCOCC4)CS[C@H](c4ccc(Cl)cc4)N23)cc1	none (no result: FAS-TE inh, aDG glyco up)
Cc1nc2cc(C(=O)N3CCN(C(=O)C(C)(C)C)CC3)ccc2n1C1CCCC1	none (no result: FAS-TE inh, aDG glyco up)
Cc1cc(C)c(S(=O)(=O)NCc2ccncc2)c(C)c1	aDG glyco up 6.3
Cc1ccc(S(=O)(=O)NCc2ccncc2)c(C)c1C	aDG glyco up 7.2
CN1C(=O)[C@@](O)(c2cccn2C)c2cc(Cl)ccc21	none (no result: FAS-TE inh, aDG glyco up)
Cn1nnnc1SCC(=O)Nc1nc(-c2ccc(F)c(F)c2)cs1	GC-A act 42
CC1=C(C(=O)N2CCOCC2)C(c2ccc(O)cc2)NC(=S)N1 (stereo not drawn)	GC-B act 40.9
O=C(O)c1ccccc1C(=O)c1cccc2c(F)cccc12	none
C=C(C)[C@H]1CC=C(C(=O)O)CC1	none (no result: FAS-TE inh, aDG glyco up)
Cc1[nH][nH]c(=O)c1C(c1ccc(-c2cccc(C(=O)O)c2)o1)c1c(C)[nH][nH]c1=O	none
CCC(C)Nc1nc2c(c(=O)n(C)c(=O)n2C)n1Cc1ccc(Cl)cc1 (stereo not drawn)	GC-B act 47.5, GC-A act 41.9
Cc1cc(C)c(S(=O)(=O)NCCc2ccncc2)c(C)c1	none
CN1CCN(C(=O)c2cnn3c(C(F)(F)F)cc(-c4ccc5c(c4)OCO5)nc23)CC1	none
CCCCNc1c(-c2ccc(OC)c(Sc3ccc(OC)cc3)c2)nc2cnccn12	none
O=C(NCc1ccccc1)OC1CCC12CCC(c1ccccc1)CC2 (stereo not drawn)	none (no result: FAS-TE inh, aDG glyco up)
CCCOC(=O)CSc1nnc(-c2ccc(Cl)cc2Cl)o1	GC-A act 63.0
OC1(c2cccc(C(F)(F)F)c2)CCN(c2ncnc3c2[nH]c2ccc(F)cc23)CC1	aDG glyco up 3.7
O=[N+]([O-])c1ccccc1NCCNc1ncc(C(F)(F)F)cc1Cl	none
CCOC(=O)Cc1cc(=O)n2[nH]c(C)c(-c3ccccc3)c2n1	GC-B act 43
CC1(C)Cc2c(c(N3CCOCC3)nc3sc4c(NCc5ccccc5)nnnc4c23)CS1	GC-B act 49.6, GC-A act 47.2
